Assay results reported in PubChem BioAssay.
The source made the active and inactive calls.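 The calls were made as follows, unless noted: active = compounds whose cell count with miR-34 switched on is under 0.7 times the count with it off; inactive = the rest.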

What was measured:
[1] = system: Hepatitis C virus NS3 helicase; assay: HCV NS3 helicase inhibitors, primary screen, biochemical, fluorescence polarization, LOPAC1280 library (AID 687035; in the data active = inhibition above about 37%); settings: Purified HCV NS3 helicase, Cy5-dT15 ssDNA binding fluorescence polarization; stronger effect = higher value; concentration not given here
[2] = Cy5 fluorescence quenching or enhancement artefacts, artefact control for HCV NS3 helicase inhibitor project, biochemical, LOPAC1280 (AID 687037; call rule not given here); settings: Cy5-DNA-NS3h complex fluorescence interference counterscreen
[3] = sensitizers of A549 cells to miR-34 induction, primary screen, imaging, A549 dox-inducible miR-34, nuclei and caspase counts (AID 1347080); settings: A549 miR-34 inducible, Hoechst nuclei count, 48 h
[4] = phospholipid biosynthesis inhibitors in animal cells, primary screen, cell-based, LOPAC library, screen 4 (AID 1347384; call rule not given here); settings: phospholipid biosynthesis inhibition screen, at 10 µM
[5] = viability rescue of complex I mutant cybrids, primary screen, cell-based, galactose medium, ATP luminescence (AID 1645843;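 active = z-score of at least 1.8 in each of two replicates, scored against plate mean and spread of sample wells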;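 also: positive z means more ATP and so rescue of galactose-driven cybrid death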); settings: complex I mutant cybrid cells, 72 h, stronger effect = higher value
[6] = survival rescue of mitochondrial mutant cells in low glucose, primary screen, MELAS cybrids, Rieske KO mouse fibroblasts, CellTiter-Glo (AID 1508586;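 active = mean z-score across replicates of 1.96 or higher in either the MELAS or the Rieske mutant cell line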;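 also: z relative to plate mean and SD of compound and empty wells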)
[7] = circadian clock period modulators, cell-based, LOPAC library, luminescence reporter (AID 2774; call rule not given here;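 also: values are relative to mean of DMSO wells on each plate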); settings: circadian reporter cells, at 7 µM, actives lie on both sides
[8] = stronger effect = lower value, cell number ratio, induced over uninduced
[9] = measured here: relative caspase fold change +Dox/-Dox
[10] = measured here: total cells with miR-34 induction, stronger effect = lower value
[11] = measured here: total cells without miR-34 induction
[12] = MELAS cybrid survival, CellTiter-Glo 48 h, stronger effect = higher value
[13] = Rieske KO mouse fibroblast survival, CellTiter-Glo 72 h

Row | Compound | inhibition [1] | fluorescence ratio (interference) [2] | fold change [3, 8] | fold change [3, 9] | cell count [3, 10] | cell count [3, 11] | outcome [4] | z-score [5] | z-score [6, 12] | z-score [6, 13] | period change [7]
1 | Nc1nc2c(ncn2[C@@H]2O[C@H](CO)[C@@H](O)[C@@H]2O)c(=O)[nH]1 | -2% (inactive) | 1 (inactive) | 0.934 (inactive) | 1.54 | 8710 | 9330 | inactive | 4.94 (active) |  |  | 
2 | C=C1c2cccc(O)c2C(O)=C2C(=O)[C@]3(O)C(O)=C(C(N)=O)C(=O)C(N(C)C)[C@@H]3C(O)[C@H]12 (some centres not stated) |  |  | 0.858 (inactive) | 1.09 | 7630 | 8890 |  |  | 5.63 (active) | 0.965 | 
3 | COc1cc(F)c(C(C)C)cc1-c1ccc(C(F)(F)F)cc1CN1C(=O)OC(c2cc(C(F)(F)F)cc(C(F)(F)F)c2)C1C (configuration not stated) |  |  | 0.899 (inactive) | 0.917 | 8290 | 9220 |  |  | -0.143 (inactive) | 0.372 | 
4 | CCOC(=O)N1c2ccc(C(F)(F)F)cc2C(N(Cc2cc(C(F)(F)F)cc(C(F)(F)F)c2)C(=O)OC)CC1CC (configuration not stated) |  |  | 0.939 (inactive) | 0.794 | 8370 | 8920 |  |  | -0.304 (inactive) | 0.988 | 
5 | OCC1O[C@H]([S-])[C@@H](O)C(O)[C@@H]1O.[Au+] (some centres not stated) | 36% (inactive) | 1 (inactive) | 0.895 (inactive) | 0.924 | 6430 | 7180 | inactive | -1.29 (inactive) |  |  | 
6 | O=C(NN=Cc1ccc(O)c(O)c1)c1cc2ccccc2cc1O |  |  | 0.949 (inactive) | 0.497 | 8120 | 8550 |  |  | -0.481 (inactive) | 0.559 | 
7 | O=C1c2ccc(Nc3ccc(F)cc3F)cc2CCc2ccc(OCC(O)CO)cc21 (configuration not stated) |  |  | 0.924 (inactive) | 0.413 | 6890 | 7450 |  |  | -0.55 (inactive) | 0.56 | 
8 | c1ccc2c(c1)CCC[C@H]2Nc1nc2ccccc2[nH]1 | -3% (inactive) | 1 (inactive) | 1.09 (inactive) | 0.557 | 7820 | 7150 | inactive | -0.675 (inactive) |  |  | 
9 | O=C1NC(=O)C(=Cc2ccc3c(c2)OC(F)(F)O3)S1 |  |  | 0.912 (inactive) | 0.633 | 8930 | 9790 |  |  | -0.318 (inactive) | -0.248 | 
10 | O=C(Nc1cc(C(F)(F)F)ccc1N1CCCCC1)c1ccncc1 |  |  | 0.916 (inactive) | 0.317 | 7440 | 8120 |  |  | -0.391 (inactive) | 1.41 | 
11 | O=C(CCCCCN1CCN(c2ccccc2-c2ccccc2)CC1)NC1CCCc2ccccc21 (configuration not stated) | 0% (inactive) | 1 (inactive) | 1.17 (inactive) | 1.11 | 6130 | 5250 | inactive | -1.38 (inactive) |  |  | 
12 | CCCCC#Cc1nc(NC)c2ncn([C@@H]3O[C@H](CO)C(O)[C@@H]3O)c2n1 (some centres not stated) | -2% (inactive) | 1 (inactive) | 1.02 (inactive) | 2.24 | 10300 | 10100 | inactive | 0.245 (inactive) |  |  | 
13 | CC1OC(Oc2c(-c3cc(O)c(O)c(O)c3)oc3cc(O)cc(O)c3c2=O)C(O)C(O)C1O (configuration not stated) |  |  | 0.976 (inactive) | 1.01 | 8230 | 8430 |  |  | -0.43 (inactive) | -0.277 | 
14 | Cn1cc(C=CC(=O)c2cccc(F)c2)cc1C=CC(=O)NO |  |  | 0.9 (inactive) | 1.19 | 7610 | 8450 |  |  | -0.416 (inactive) | 0.68 | 
15 | O=C(O)C(Cc1ccccc1[N+](=O)[O-])=NNC1=NC(c2ccc(Cl)c(Cl)c2)CS1 (configuration not stated) |  |  | 0.88 (inactive) | 0.284 | 6240 | 7100 |  |  | -0.273 (inactive) | 0.221 | 
16 | Cc1cc2c(cc1Cl)N(C(=O)Nc1ccnc3ccccc13)CC2 | -1% (inactive) | 0.9 (inactive) | 1.12 (inactive) | 1.03 | 10500 | 9390 | inactive | -0.09 (inactive) |  |  | 
17 | NC(=O)Nc1cc(-c2cccc(F)c2)sc1C(=O)NC1CCCNC1 (configuration not stated) |  |  | 1.01 (inactive) | 0.785 | 866 | 858 |  |  | -0.543 (inactive) | -2.7 | 
18 | NC[C@@H]1O[C@H](c2ccccc2)Cc2c1ccc(O)c2O | -3% (inactive) | 0.9 (inactive) | 0.966 (inactive) | 1.26 | 9490 | 9820 | inactive | -1.3 (inactive) |  |  | 
19 | O=C(C=Cc1ccccc1)NC(NC(=S)Nc1ccc(Cl)cc1)C(Cl)(Cl)Cl (configuration not stated) |  |  | 0.995 (inactive) | 0.524 | 2510 | 2520 |  |  | -0.431 (inactive) | -0.459 | 
20 | CCCCc1ncc(C=C(Cc2cccs2)C(=O)O)n1Cc1ccc(C(=O)O)cc1 |  |  | 0.858 (inactive) | 0.882 | 8440 | 9840 |  |  | -0.00421 (inactive) | -0.115 | 

Row | Compound | inhibition [1] | fluorescence ratio (interference) [2] | fold change [3, 8] | fold change [3, 9] | cell count [3, 10] | cell count [3, 11] | outcome [4] | z-score [5] | z-score [6, 12] | z-score [6, 13] | period change [7]
21 | CC1CC(C(=O)O)C2CC[C@]3(C)C(=CC[C@H]4[C@@]5(C)CCC(O)C(C)(C)[C@@H]5CC[C@]43C)[C@H]2C1C (some centres not stated) |  |  | 0.867 (inactive) | 0.88 | 8220 | 9470 |  |  | -0.234 (inactive) | 0.804 | 
22 | CCCC(CCC)C(=O)OC1CC2CCC(C1)[N+]2(C)C (configuration not stated) | 0% (inactive) | 1.1 (inactive) | 0.959 (inactive) | 1.54 | 9840 | 10300 | inactive | -0.005 (inactive) |  |  | 
23 | OCC1OC(c2ccc(Cl)c(Cc3ccc(OC4CCOC4)cc3)c2)C(O)C(O)C1O (configuration not stated) |  |  | 0.997 (inactive) | 0.234 | 8710 | 8730 |  |  | -0.39 (inactive) | -0.293 | 
24 | COc1ccc(CCn2nnnc2C2(c3ccc(C)cc3)CC2)cc1 | -4% (inactive) | 1.1 (inactive) | 1.09 (inactive) | 0.893 | 8770 | 8010 | inactive | -0.23 (inactive) |  |  | 
25 | CC(CNC(=O)c1cccnc1)NC(=O)c1cccnc1 (configuration not stated) |  |  | 0.92 (inactive) | 1.03 | 9140 | 9930 |  |  | -0.163 (inactive) | -0.298 | 
26 | NC(=O)c1ncn(C2OC(CO)C(O)C2O)c1N (configuration not stated) |  |  | 0.801 (inactive) | 0.953 | 7500 | 9360 |  |  | 0.179 (inactive) | 0.0953 | 
27 | CSc1ccccc1N1CCN(CCCCCC(=O)NC2CCCc3ccccc32)CC1 (configuration not stated) | -5% (inactive) | 1 (inactive) | 0.986 (inactive) | 1.19 | 7020 | 7120 | inactive | -1.29 (inactive) |  |  | 
28 | COc1ccc(-c2ccc3c(N4CCOCC4C)nc(N4CCOCC4C)nc3n2)cc1CO (configuration not stated) |  |  | 0.853 (inactive) | 1.28 | 2360 | 2770 |  |  | 5.74 (active) | -3.07 | 
29 | CC1C(=O)O[C@H]2C(O)C34C5CC(C(C)(C)C)C36C(O)C(=O)O[C@H]6O[C@]4(C(=O)O5)[C@@]12O (some centres not stated) |  |  | 0.925 (inactive) | 1.45 | 7630 | 8250 |  |  | -0.353 (inactive) | -0.351 | 
30 | CC1=C(C(=O)OC2CCCCC2)C(c2ccc([N+](=O)[O-])cc2)C2=C(CC(C)(C)CC2=O)N1 (configuration not stated) |  |  | 1.46 (inactive) | 0.547 | 1480 | 1010 |  |  | -0.282 (inactive) | -2.79 | 
31 | COC(=O)CCSCc1ccc(-c2onc(C)c2NC(=O)OC(C)c2ccccc2Cl)cc1 (configuration not stated) |  |  | 0.847 (inactive) | 0.706 | 6550 | 7730 |  |  | -0.226 (inactive) | -0.128 | 
32 | Cc1cc(C)c(C=C2C(=O)Nc3ccccc32)[nH]1 |  |  | 0.941 (inactive) | 0.528 | 5670 | 6030 |  |  | 0.363 (inactive) | -0.0507 | 
33 | O=C1CN(/N=C/c2ccc(-c3ccc([N+](=O)[O-])cc3)o2)C(=O)N1 |  |  | 0.852 (inactive) | 0.844 | 3600 | 4220 | inactive |  |  |  | 0.19 h (inactive)
34 | CCn1c2ccccc2c2cc(Nc3ccnc(NCCCN4CCOCC4)n3)ccc21 |  |  | 1.23 (inactive) | 0.454 | 2810 | 2280 |  |  | -0.307 (inactive) | 0.428 | 
35 | O=CC(O)C(O)C(O)CO (configuration not stated) |  |  | 0.913 (inactive) | 0.975 | 7900 | 8650 |  |  | 0.55 (inactive) | -0.188 | 
36 | CNCCc1cnc(CCC(c2ccccc2)c2ccccc2)[nH]1 | -4% (inactive) | 1 (inactive) | 1.13 (inactive) | 0.656 | 5430 | 4810 | inactive | -0.725 (inactive) |  |  | 
37 | CC#CCn1c(N2CCCC(N)C2)nc2c1c(=O)n(Cc1nc(C)c3ccccc3n1)c(=O)n2C (configuration not stated) |  |  | 0.91 (inactive) | 0.676 | 9950 | 10900 |  |  | -0.379 (inactive) | 0.539 | 
38 | O=C(C=Cn1cnc(-c2cc(C(F)(F)F)cc(C(F)(F)F)c2)n1)N1CC(F)(F)C1 |  |  | 0.887 (inactive) | 0.422 | 1980 | 2230 |  |  | -0.618 (inactive) | -7.49 | 
39 | Cc1cc(Nc2nc(NC(C)c3ncc(F)cn3)ncc2Cl)n[nH]1 (configuration not stated) |  |  | 1.07 (inactive) | 1.17 | 1380 | 1290 |  |  | 0.54 (inactive) | -3.57 | 
40 | CC1CC[C@]2(C(=O)O)CC[C@]3(C)C(=CC[C@H]4[C@@]5(C)CC(O)C(O)[C@@](C)(CO)[C@@H]5CC[C@]43C)[C@H]2C1C (some centres not stated) |  |  | 0.88 (inactive) | 0.855 | 8330 | 9460 |  |  | -0.312 (inactive) | 0.68 | 
